Data published in the supplement of paper PMC12024529.

Tested on: HEK293 WT BDD-FVIII-Gluc
Assay: secreted FVIII-Gluc luciferase Z-score vs DMSO control; higher = more FVIII-Gluc secretion
Settings: 5 µM
Method: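 Natural plant-compound library (480 compounds, ST catalogue IDs) screened on HEK293 cells stably expressing WT BDD-FVIII-Gaussia luciferase fusion at 5 µM. Secreted Gluc activity in the medium is given as a Z-score relative to DMSO controls.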

| Compound | secreted FVIII-Gluc luciferase Z-score |
| --- | --- |
| COc1cc2c(cc1OC)C(Cc1ccc(OC)c(OC)c1Oc1cc3c(cc1OC)-c1c(OC)c(OC)cc4c1C(C3)N(C)CC4)N(C)CC2 (centres undefined) | 0.304 |
| CC(=O)Oc1ccc(/C=C/C(=O)CC2OC(Oc3cc(OC(C)=O)c4c(c3)O[C@@H](c3ccc(OC(C)=O)cc3)CC4=O)C(OC(C)=O)C(OC(C)=O)C2OC(C)=O)cc1 (some centres undefined) | 0.201 |
| C=CC(C)(O)CCC=C(C)C (centres undefined) | -0.395 |
| Cc1ccc(CC(Cc2nc3ccccc3[nH]2)c2nc3ccccc3[nH]2)cc1 (centres undefined) | 0.284 |
| O=c1cc(-c2ccccc2)oc2c1ccc1ccccc12 | 0.373 |
| COc1ccc(OC)c(C2Nc3ccccc3NC3=C2C(=O)CC(C)(C)C3)c1Br (centres undefined) | 0.0362 |
| C/C(=C\CNc1ncnc2c1ncn2C1OC(CO)C(O)C1O)CO (centres undefined) | -0.332 |
| COc1cc2c(Cc3c4c5c(cc(OC)c(OC)c5c5c(OC)c(OC)ccc35)CCN4C)c3c4c(cc(OC)c(OC)c4c2cc1OC)CCN3C | -0.165 |
| COc1ccc(-c2cc(=O)c3ccc(O)cc3o2)cc1 | 1.22 |
| CC(C)=CCC/C(C)=C\COc1c2ccoc2cc2oc(=O)ccc12 | -0.466 |
| COc1cc2oc(-c3ccccc3)cc(=O)c2cc1O | 0.564 |
| COc1cccc2oc(-c3ccc(O)cc3)cc(=O)c12 | 1.3 |
| COc1ccc(-c2oc3ccc(C)cc3c(=O)c2O)cc1OC | -0.624 |
| O[C@@H]1COC2C1OC[C@@H]2O (some centres undefined) | 0.547 |
| COc1c2ccoc2cc2oc(=O)ccc12 | 0.335 |
| O=c1ccn(C2OC(COP(=O)(O)O)C(O)C2O)c(=O)[nH]1 (centres undefined) | 0.638 |
| N[C@H](Cc1c[nH]c2ccccc12)C(=O)O | 0.298 |
| COc1cc(CNC(=O)CCCCCCC(C)C)ccc1O | -0.541 |
| N=C(N=C(N)N)N1CCOCC1 | 0.384 |
